Experimental data from PubChem BioAssay (NCATS).
Inconclusive results are not listed. Calls of active or inactive are those of the source. Calls follow the shape of the dose curve; as a rule, active = well fitted curve in the direction sought with a large enough effect; inconclusive = small, poorly fitted or top-dose-only effect, or another doubt; inactive = no such curve, though single readings can be large; an effect the other way counts as inactive or inconclusive.

Assays:
[1] = target: Rap guanine nucleotide exchange factor 3 (Homo sapiens) (UniProt O95398); assay: Confirmatory qHTS for agonist of cAMP-regulated guanine nucleotide exchange factor 3 (EPAC1) (AID 1645881);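 also: EPAC1 catalysed release of BODIPY-GDP from Rap1B seen as fluorescence loss; 100% = effect of cAMP agonist control; nearly all actives have a fitted effect of over 75% in size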
Sequence of Rap guanine nucleotide exchange factor 3 (Homo sapiens) (O95398 whole entry, looked up): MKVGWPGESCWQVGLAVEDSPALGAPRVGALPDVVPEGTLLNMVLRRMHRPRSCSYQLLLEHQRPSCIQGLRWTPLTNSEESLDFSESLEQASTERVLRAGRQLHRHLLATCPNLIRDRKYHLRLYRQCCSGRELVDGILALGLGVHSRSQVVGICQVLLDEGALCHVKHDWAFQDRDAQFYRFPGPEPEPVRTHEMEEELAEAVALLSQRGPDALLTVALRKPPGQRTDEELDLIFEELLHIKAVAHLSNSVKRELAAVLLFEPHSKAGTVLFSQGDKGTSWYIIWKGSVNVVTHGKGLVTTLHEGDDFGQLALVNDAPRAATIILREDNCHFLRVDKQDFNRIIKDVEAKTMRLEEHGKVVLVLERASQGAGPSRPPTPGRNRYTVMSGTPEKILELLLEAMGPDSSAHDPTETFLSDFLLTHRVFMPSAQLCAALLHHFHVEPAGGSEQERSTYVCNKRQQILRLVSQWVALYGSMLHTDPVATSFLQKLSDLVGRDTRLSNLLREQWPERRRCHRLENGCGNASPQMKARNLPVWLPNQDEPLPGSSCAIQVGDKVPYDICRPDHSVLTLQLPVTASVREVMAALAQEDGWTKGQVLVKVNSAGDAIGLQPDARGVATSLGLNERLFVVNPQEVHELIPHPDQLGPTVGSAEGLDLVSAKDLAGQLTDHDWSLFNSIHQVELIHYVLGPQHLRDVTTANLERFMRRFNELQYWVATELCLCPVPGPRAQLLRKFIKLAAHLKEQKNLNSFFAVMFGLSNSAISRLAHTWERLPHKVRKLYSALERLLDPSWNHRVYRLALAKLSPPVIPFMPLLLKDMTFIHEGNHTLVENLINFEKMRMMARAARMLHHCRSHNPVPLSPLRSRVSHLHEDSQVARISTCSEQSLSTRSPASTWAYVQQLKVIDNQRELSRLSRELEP

[2] = target: Rap guanine nucleotide exchange factor 4 (Homo sapiens) (UniProt Q8WZA2); assay: Confirmatory qHTS for agonist of cAMP-regulated guanine nucleotide exchange factor 4 (EPAC2) (AID 1645884);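 also: nucleotide exchange releases bodipy-GDP from Rap1 and this lowers its fluorescence; % is scaled to controls: 0 for no effect and ±100 for the full control effect; nearly all actives have a fitted effect of over 65% in size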
Sequence of Rap guanine nucleotide exchange factor 4 (Homo sapiens) (Q8WZA2 whole entry, looked up): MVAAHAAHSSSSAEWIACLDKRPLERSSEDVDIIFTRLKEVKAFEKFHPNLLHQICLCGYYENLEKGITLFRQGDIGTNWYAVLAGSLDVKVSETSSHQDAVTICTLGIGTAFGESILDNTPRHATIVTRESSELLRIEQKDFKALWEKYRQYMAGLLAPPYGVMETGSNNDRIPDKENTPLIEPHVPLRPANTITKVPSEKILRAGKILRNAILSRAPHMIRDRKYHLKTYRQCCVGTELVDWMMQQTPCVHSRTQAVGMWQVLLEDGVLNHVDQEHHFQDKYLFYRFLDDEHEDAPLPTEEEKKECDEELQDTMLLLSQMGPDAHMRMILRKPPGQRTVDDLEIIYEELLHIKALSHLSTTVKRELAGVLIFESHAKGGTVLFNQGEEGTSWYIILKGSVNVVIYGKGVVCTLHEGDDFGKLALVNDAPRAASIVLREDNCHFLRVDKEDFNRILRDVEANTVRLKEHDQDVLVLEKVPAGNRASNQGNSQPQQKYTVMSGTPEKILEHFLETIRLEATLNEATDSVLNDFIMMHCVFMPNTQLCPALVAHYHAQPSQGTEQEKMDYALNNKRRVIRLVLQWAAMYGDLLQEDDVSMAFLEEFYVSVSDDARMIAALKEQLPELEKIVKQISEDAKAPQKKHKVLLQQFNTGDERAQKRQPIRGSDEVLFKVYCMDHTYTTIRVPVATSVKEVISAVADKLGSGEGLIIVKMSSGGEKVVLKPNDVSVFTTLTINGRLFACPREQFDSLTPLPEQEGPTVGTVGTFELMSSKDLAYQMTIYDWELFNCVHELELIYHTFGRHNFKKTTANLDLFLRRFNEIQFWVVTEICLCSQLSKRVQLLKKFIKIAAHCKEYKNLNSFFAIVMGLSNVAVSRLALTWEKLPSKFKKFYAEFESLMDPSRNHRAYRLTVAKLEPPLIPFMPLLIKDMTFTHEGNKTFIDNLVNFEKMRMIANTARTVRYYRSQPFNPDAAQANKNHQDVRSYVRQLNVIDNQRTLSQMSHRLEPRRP

[3] = target: Rap guanine nucleotide exchange factor 4 (Homo sapiens) (UniProt Q8WZA2); assay: Confirmatory qHTS for antagonist of cAMP-regulated guanine nucleotide exchange factor 4 (EPAC2) (AID 1645885); also: nearly all actives have a fitted effect of over 25% in size; as to activity change, negative = inhibition: % is scaled to controls: 0 for no effect and ±100 for the full control effect
[4] = target: Rap guanine nucleotide exchange factor 3 (Homo sapiens) (UniProt O95398); assay: Counterscreen qHTS for antagonist of cAMP-regulated guanine nucleotide exchange factor 3 (EPAC1) (AID 1645888);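 also: fluorescence loss as bound BODIPY-GDP is released from Rap1B; % of control where 0% means no effect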
How it was run: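 Measured: fluorescence of BODIPY-GDP bound to Rap1B, which falls as exchange proceeds. Conditions include 50 uM competing GDP, 5 and 30 min reads, and a later cAMP challenge for antagonist detection.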

Cc1cc(SCC(=O)N/N=C/c2ccc(O)c(O)c2)nc2ccccc12
inactive: Potency [1] | activation [2] 5.52% [at 17.1 µM, percent relative to cAMP agonist control] | Potency [3] | activity change, negative = inhibition [4] -2.02% [at 30.8 µM]

Cc1ccc(C(C)C)c(OCC(=O)NCC2(N3CCOCC3)CCCCC2)c1
inactive: Potency [1] | Potency [2] | Potency [3] | Potency [4]

CCOC(=O)c1c(C)oc2nc(C)nc(N(C)Cc3ccccc3)c12
inactive: Potency [1] | Potency [2] | outcome [3] inactive [at 12.7 µM] | Potency [4]

Cc1cccn2c(=O)c3cc(C#N)c(=NC(=O)c4ccccc4)n(Cc4ccco4)c3nc12
inactive: Potency [1] | activation [2] 11% [at 17.1 µM, percent relative to cAMP agonist control] | Potency [3] | activity change, negative = inhibition [4] 15.9% [at 30.8 µM]

COc1ccc(NC(=O)c2ccco2)cc1NC(=O)C(C)Oc1ccc(Cl)cc1Cl (stereo not drawn)
inactive: Potency [1] | Potency [2] | Potency [3] | Potency [4]

CCOC(=O)c1ccc(-n2c(N)c(C(=O)OC)c3nc4ccccc4nc32)cc1
inactive: Potency [1] | Potency [2] | outcome [3] inactive [at 12.7 µM] | Potency [4]

CCc1nc2c(OCCC3CCCCC3)cccn2c1N(C)C(=O)c1ccc(C)cc1
inactive: Potency [1] | Potency [2] | Potency [3] | Potency [4]

Oc1ccc(NCc2ccccc2OCc2ccccc2F)cc1
inactive: Potency [1] | Potency [2] | Potency [3] | Potency [4]

O=C1C(=O)c2cccnc2-c2ncccc21
inactive: Potency [1] | Potency [2] | Potency [3] | Potency [4]

O=C(NNC(=O)c1ccccc1F)c1cccc(-n2cccc2)c1
inactive: Potency [1] | Potency [2] | Potency [3] | Potency [4]

COc1ccc(OC)c(CNC(=O)CCCc2cn(C)c3ccccc23)c1
inactive: Potency [1] | Potency [2] | Potency [3] | Potency [4]

CC(NC(=O)/C(C#N)=C/c1ccc([N+](=O)[O-])o1)c1ccccc1 (stereo not drawn)
inactive: Potency [1] | activation [2] 5.83% [at 17.1 µM, percent relative to cAMP agonist control] | Potency [3] | activity change, negative = inhibition [4] 20.7% [at 30.8 µM]

COc1ccc(OC)c(-n2c(SC)nnc2-c2c[nH]c3ccccc23)c1
inactive: Potency [1] | Potency [2] | Potency [3] | Potency [4]

CCc1nc2c(OCc3ccc(C(F)(F)F)cc3)cccn2c1N(C)C(=O)C(C)C
inactive: Potency [1] | activation [2] -0.706% [at 17.1 µM, percent relative to cAMP agonist control] | Potency [3] | activity change, negative = inhibition [4] -5.96% [at 30.8 µM]

CC(C)CCn1c(Oc2ccccc2Cl)nc2c1c(=O)n(C)c(=O)n2C
inactive: Potency [1] | Potency [2] | Potency [3] | Potency [4]

COc1ccc(NC(=O)CN(C)C(=O)c2cc(-c3ccco3)nc3ccccc23)cc1
inactive: Potency [1] | Potency [2] | Potency [3] | Potency [4]

CC(NS(=O)(=O)OCC(Cl)(Cl)Cl)c1ccc(Br)cc1 (stereo not drawn)
inactive: Potency [1] | Potency [2] | Potency [3] | Potency [4]

CCOC(=O)c1cnc2ccc(C(=O)OC)cc2c1Nc1ccccc1CC
inactive: Potency [1] | Potency [2] | Potency [3] | Potency [4]

CCSc1nc2c([nH]c3ccccc32)c(=O)n1-c1cccc(OC)c1
inactive: Potency [1] | Potency [2] | Potency [3] | Potency [4]

Cc1nnc(SCC(=O)NCc2ccccc2F)c2nn(-c3ccc(Cl)cc3)c(C)c12
inactive: Potency [1] | Potency [2] | Potency [3] | Potency [4]

C/C=C/COC(=O)c1[nH]c2c(c1C)C(=O)CC(c1ccco1)C2 (stereo not drawn)
inactive: Potency [1] | Potency [2] | Potency [3] | Potency [4]

O=C1CCCC2=C1C(c1ccc(O)c(O)c1)Nc1ccc3ccccc3c12 (stereo not drawn)
inactive: Potency [1] | Potency [2] | Potency [3] | Potency [4]

CCCCc1ccc(NS(=O)(=O)c2cc3c4c(c2)CC(=O)N4CCC3)cc1
inactive: Potency [1] | Potency [2] | Potency [3] | Potency [4]

N=C1/C(=C\c2ccc(-c3cccc(Cl)c3)o2)C(=O)N=C2SC=C(c3ccccc3)N12
inactive: Potency [1] | Potency [2] | Potency [3] | Potency [4]

CCc1ccc2c(c1)NC(=O)C2(C)Cc1ccc(Cl)s1 (stereo not drawn)
inactive: Potency [1] | activation [2] 0.147% [at 17.1 µM, percent relative to cAMP agonist control] | Potency [3] | activity change, negative = inhibition [4] -21.9% [at 30.8 µM]

CC(C)Oc1cccc(C(=O)Nc2ccc3oc(-c4cccc(Cl)c4)nc3c2)c1
inactive: Potency [1] | Potency [2] | Potency [3] | Potency [4]

CC1=NN(c2ccccc2)C(=O)C1=Cc1ccccc1
inactive: Potency [1] | activation [2] -2.46% [at 17.1 µM, percent relative to cAMP agonist control] | Potency [3] | activity change, negative = inhibition [4] 42% [at 30.8 µM]
